# Source: the supplement of paper PMC12645437, “Orthogonal IMiD-Degron Pairs Induce Selective Protein Degradation in Cells” (ACS Chemical Biology, 2025)
# In all, about 8,300 sequences were measured (“log2 fold change of degron read counts, EGFP-low vs EGFP+ sorted cells (limma voom), compound-induced degradation”: median about -1.1, highest 2% from about 3.2 on). What follows is part of a selection rich in the highest values, with near analogues and random picks from the rest.
# T1: CRBN, Q96SW2
# T1 chain: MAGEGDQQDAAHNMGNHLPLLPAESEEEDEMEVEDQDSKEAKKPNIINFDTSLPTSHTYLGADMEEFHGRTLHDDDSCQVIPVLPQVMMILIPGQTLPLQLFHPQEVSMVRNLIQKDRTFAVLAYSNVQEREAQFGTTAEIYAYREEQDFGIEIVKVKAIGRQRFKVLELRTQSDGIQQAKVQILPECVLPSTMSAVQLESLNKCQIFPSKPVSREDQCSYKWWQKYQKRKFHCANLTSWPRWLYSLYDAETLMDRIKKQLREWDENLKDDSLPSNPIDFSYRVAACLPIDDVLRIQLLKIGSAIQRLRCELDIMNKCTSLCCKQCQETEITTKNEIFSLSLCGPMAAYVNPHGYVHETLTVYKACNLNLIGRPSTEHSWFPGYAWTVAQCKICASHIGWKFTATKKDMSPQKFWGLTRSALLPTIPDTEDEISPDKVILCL
# Target: T1, CRBN, Q96SW2
# Assay: log2 fold change of degron read counts, EGFP-low vs EGFP+ sorted cells (limma voom), compound-induced degradation; higher = more compound-induced degradation of the degron-EGFP fusion; degrons are variants of IKZF1/3 zinc finger 2; compound dose not given here
# Conditions: Jurkat, 18 h
# Procedure: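 Pooled library of 8380 IKZF3 ZF2 degron mutants (positions 146-167 varied within the IKZF3 130-189 degron; only the varied core is printed, flanks not printed) fused to EGFP with IRES-mCherry, lentivirally expressed in Jurkat cells. mCherry+ cells were treated with one IMiD compound for 18 h (dose not stated) and FACS-sorted into EGFP-low and EGFP+ populations. Degron sequences were counted by NGS, and log2FC (EGFP-low vs EGFP+) was estimated by limma voom over 3 biological replicates.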
# [1] = compound: compound 19 (5-tert-butyl-thalidomide)
# [2] = compound: compound 22 (5-morpholino-thalidomide)
# [3] = compound: compound 33 (diphenyl IMiD analogue)
# 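Further: pooled lentiviral library of zinc finger degron-EGFP fusions in mCherry-positive Jurkat cells, FACS-sorted after compound exposure, with degron abundance counted by next-generation sequencing.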
Sequence,log2 fold change of degron read counts [1],log2 fold change of degron read counts [2],log2 fold change of degron read counts [3],log2 fold change of degron read counts (compound: thalidomide)
"LRCPICGFHCTQKGNLLRHIKL [46L_47R_49P_50I_52G_53F_54H_55C_67L_, Q9UKT9]",-0.0105,0.25,1.59,2.32
"FECEICGHTFTQKGNLLRHIKL [46F_47E_49E_50I_52G_53H_54T_55F_67L_, Q9UKT9]",-3.53,-3.12,-2.68,-2.57
"FECNVCGACFTQKGNLLRHIKL [46F_47E_49N_50V_52G_53A_54C_55F_67L_, Q9UKT9]",-1.77,-2.3,0.438,0.297
"FACEICGAIFTQKGNLLRHIKL [46F_47A_49E_50I_52G_53A_54I_55F_67L_, Q9UKT9]",3.52,1.96,0.532,0.207
"FSCEICGAIFTQKGNLLRHIKL [46F_47S_49E_50I_52G_53A_54I_55F_67L_, Q9UKT9]",2.19,1.4,1.65,0.91
"FHCEICGAIFTQKGNLLRHIKL [46F_47H_49E_50I_52G_53A_54I_55F_67L_, Q9UKT9]",1.06,0.746,0.49,-0.388
"FRCEICGAIFTQKGNLLRHIKL [46F_47R_49E_50I_52G_53A_54I_55F_67L_, Q9UKT9]",-1.64,-0.637,1.17,1.56
"FFCEICGAIFTQKGNLLRHIKL [46F_47F_49E_50I_52G_53A_54I_55F_67L_, Q9UKT9]",3.4,3.61,1.62,0.938
"FYCEICGAIFTQKGNLLRHIKL [46F_47Y_49E_50I_52G_53A_54I_55F_67L_, Q9UKT9]",3.43,3.53,2.4,0.401
"FDCEICGAIFTQKGNLLRHIKL [46F_47D_49E_50I_52G_53A_54I_55F_67L_, Q9UKT9]",-0.448,-0.893,-0.134,-0.014
"FICEICGAIFTQKGNLLRHIKL [46F_47I_49E_50I_52G_53A_54I_55F_67L_, Q9UKT9]",-0.706,0.427,2.23,1.71
"FWCEICGAIFTQKGNLLRHIKL [46F_47W_49E_50I_52G_53A_54I_55F_67L_, Q9UKT9]",3.17,3.55,2.41,0.519
"FGCEICGAIFTQKGNLLRHIKL [46F_47G_49E_50I_52G_53A_54I_55F_67L_, Q9UKT9]",2.93,2.72,1.73,0.804
"FNCEICGAIFTQKGNLLRHIKL [46F_47N_49E_50I_52G_53A_54I_55F_67L_, Q9UKT9]",0.366,-0.376,-0.467,-0.484
"FECEICGAIFTQKGNLLRHIKL [46F_47E_49E_50I_52G_53A_54I_55F_67L_, Q9UKT9]",-1.24,-1.08,1.05,2.4
"FSCNQCGRCFTQKGNLLRHIKL [46F_47S_49N_50Q_52G_53R_54C_55F_67L_, Q9UKT9]",-2.78,-2.88,-2.83,-2.73

Sequence,log2 fold change of degron read counts [1],log2 fold change of degron read counts [2],log2 fold change of degron read counts [3],log2 fold change of degron read counts (compound: thalidomide)
"FNCPQCGADFTQKGNLLRHIKL [46F_47N_49P_50Q_52G_53A_54D_55F_67L_, Q9UKT9]",-3.44,-3.57,-2.75,-3.69
"FFCNICGAEFTQKGNLLRHIKL [46F_47F_49N_50I_52G_53A_54E_55F_67L_, Q9UKT9]",1.77,1.94,0.373,-0.454
"FSCPICGHQFTQKGNLLRHIKL [46F_47S_49P_50I_52G_53H_54Q_55F_67L_, Q9UKT9]",-2.3,-3.17,-1.53,-1.82
"FSCNQCGRDFTQKGNLLRHIKL [46F_47S_49N_50Q_52G_53R_54D_55F_67L_, Q9UKT9]",-3.12,-4.04,-2.59,-2.97
"LFCNQCGFNCTQKGNLLRHIKL [46L_47F_49N_50Q_52G_53F_54N_55C_67L_, Q9UKT9]",-1.81,-1.88,-1.92,-1.45
"FECNQCGAHFTQKGNLLRHIKL [46F_47E_49N_50Q_52G_53A_54H_55F_67L_, Q9UKT9]",-2.49,-3.01,-2.49,-2.34
"FMCEICGAIFTQKGNLLRHIKL [46F_47M_49E_50I_52G_53A_54I_55F_67L_, Q9UKT9]",-1.18,-0.577,2.14,0.96
"FCCEICGAIFTQKGNLLRHIKL [46F_47C_49E_50I_52G_53A_54I_55F_67L_, Q9UKT9]",1.48,1.57,2.5,1.97
"FQCEICGAIFTQKGNLLRHIKL [46F_47Q_49E_50I_52G_53A_54I_55F_67L_, Q9UKT9]",-0.255,3.16,2.84,3.68
"FICDVCGASFTQKGNLLRHIKL [46F_47I_49D_50V_52G_53A_54S_55F_67L_, Q9UKT9]",-1.49,1.22,0.774,0.427
"FRCEVCGAHFTQKGNLLRHIKL [46F_47R_49E_50V_52G_53A_54H_55F_67L_, Q9UKT9]",-1.19,-1.13,0.668,0.202
"FVCEVCGAHFTQKGNLLRHIKL [46F_47V_49E_50V_52G_53A_54H_55F_67L_, Q9UKT9]",-0.244,1.53,1.35,1.87
"FWCEVCGAHFTQKGNLLRHIKL [46F_47W_49E_50V_52G_53A_54H_55F_67L_, Q9UKT9]",3.1,3.92,1.96,0.936
"FACEVCGAHFTQKGNLLRHIKL [46F_47A_49E_50V_52G_53A_54H_55F_67L_, Q9UKT9]",3.16,0.662,0.411,-0.296
"FYCEVCGAHFTQKGNLLRHIKL [46F_47Y_49E_50V_52G_53A_54H_55F_67L_, Q9UKT9]",3.12,3.62,2.45,0.916
"FTCEVCGAHFTQKGNLLRHIKL [46F_47T_49E_50V_52G_53A_54H_55F_67L_, Q9UKT9]",-0.0867,0.738,1.47,2.04
